Results published in PubChem BioAssay AID1259312 (Keith Lab, Institute of Cancer Science, University of …, 2017).
Where “and” joins values, the source holds several entries; their conditions need not be identical. Equal values may be shown once. In all, about 4,500 compounds went through this assay and about 200 (4.4%) were called active.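 Rule for the calls: active = cell survival measured by absorbance rises more than 2.5-fold over infected cells without compound; inactive = the rest.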 The entries come from a sample that favours actives as a whole. A structure can be active in one record and inactive in another.

Assay: survival after telomere uncapping, modulators, primary screen, cell-based (AID 1259312);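 note: virus expresses mutant telomerase RNA that uncaps telomeres and kills cells; compound added 2 days after infection so exposure lasts 3 days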
Conditions: HCT116 + Ad-hTR-mut, MTT, 5 d; at 10 µM, stronger effect = higher value

| SMILES | fold change |
| --- | --- |
| CC1=NN(c2ccccc2)C(=O)/C1=C\c1cn(-c2ccccc2)nc1C12CC3CC(CC(C3)C1)C2 | -2.06 (inactive) |
| O=C(Nc1sc2c(c1C(=O)Nc1ccc(Br)cc1)CCC2)c1cccs1 | 1.12 (inactive) |
| O=C(O)CCCc1c[nH]c2ccccc12 | 3.42 (active) and -1.18 (inactive) |
| O=S(=O)(c1ccc(Br)cc1)N1CCCCCC1 | 1.7 (inactive) |
| CC(=O)OC1CCC2(C)C(=CCC3C2CCC2(C)C3CC3OC32[C@H](C)OC(C)=O)C1 (stereo not given in full) | 4.11 (active) |
| Cn1cccc1/C=C1/C(=O)ON=C1c1ccccc1 | -2.3 (inactive) |
| Cc1cc2ccc(=O)oc2cc1OC[C@@H](O)C(C)(C)O | -1.35 (inactive) |
| c1cnc(SCc2ccc3nsnc3c2)nc1 | 1.11 (inactive) |
| CCN(C(=O)c1sc(NC(=O)CCl)c(C#N)c1C)C1CCCCC1 | -1.18 (inactive) |
| Cc1cc2c(cc1C)-c1c(ssc1=Nc1ccc(S(N)(=O)=O)cc1)C(C)(C)N2 | -1.69 (inactive) |
| CC(C)OC(=O)/C(C#N)=C\c1cccn1C | -3.04 (inactive) |
| O=[N+]([O-])c1ccc(Cl)c(N2CCCC2)c1 | 2.03 (inactive) |
| O=C(c1ccc(COc2ccc(I)cc2)o1)N1CCCC1 | -1.09 (inactive) |
| CCc1nnc(NS(=O)(=O)c2ccc(N)cc2)s1 | 3.88 (active) |
| COC(=O)/C(C#N)=C\c1cccn1C | 4.23 (active) |
| CCCCCC(=O)O[C@]1(C(C)=O)CC[C@H]2[C@@H]3CCC4=CC(=O)CC[C@]4(C)[C@H]3CC[C@@]21C | -1.16 (inactive) |
| Fc1ccc(CSc2nnc(SCc3ccccc3F)s2)cc1 | -1.07 (inactive) |
| NCCCN1CCc2ccccc21 | -1.28 (inactive) |
| O=[N+]([O-])c1ccc(N2CCCCC2)cc1N1CCOCC1 | -1.29 (inactive) |
| O=C(Nc1ccc(F)cc1)Nc1nncs1 | -1.15 (inactive) |
| Cc1ccc(C(c2c(C)[nH]n(-c3ccccc3)c2=O)c2c(C)[nH]n(-c3ccccc3)c2=O)o1 | 1.83 (inactive) |
| CC(=O)Nc1sc2c(c1C(N)=O)CCCC2 | -1.98 (inactive) |
| CC(=O)Nc1sc2c(c1C(=O)O)CCCC2 | 2.88 (active) |
| Fc1ccc(-c2cnc3ccccc3n2)cc1 | -2.09 (inactive) |
| CCOc1ccc2c(c1)-c1c(sn(-c3ccc(OC)cc3)c1=S)C(C)(C)N2 | -1.06 (inactive) |

| SMILES | fold change |
| --- | --- |
| S=c1[nH]nc(COc2ccccc2)n1-c1ccccc1 | 1.72 (inactive) |
| N#CC1Cc2cc([N+](=O)[O-])ccc2-c2cc(Cl)cc(Cl)c21 (stereo not given) | -3.59 (inactive) |
| COc1cc(CSC(=N)N)c([N+](=O)[O-])cc1OC | -1.68 (inactive) |
| c1ccc(CC2COC(C3=N[C@@H](Cc4ccccc4)CO3)=N2)cc1 (stereo not given in full) | 1.27 (inactive) |
| Clc1nc2ccccc2nc1-c1ccccc1 | -1.36 (inactive) |
| CCN(CC)CCNc1ccc([N+](=O)[O-])cc1[N+](=O)[O-] | 3.5 (active) |
| Oc1ccc2ccccc2c1N=Nc1ccccc1 | inactive |
| O=c1c2ccccc2c2nc3c(c(-c4cccc(Br)c4)c12)c(=O)c1ccccc13 | -1.26 (inactive) |
| Cn1nccc1C(=O)O | 3.48 (active) |
| Nc1ccc(N2CCCC2)c(C(F)(F)F)c1 | 1.69 (inactive) |
| CN(C)c1ccc(/C=C2/SC(=S)NC2=O)cc1 | 2.2 (inactive) |
| CC(=O)OCC1OC(n2ccc(=O)[nH]c2=O)C(OC(C)=O)C1OC(C)=O (stereo not given) | -1.3 (inactive) |
| CC(=O)Nc1nonc1NC(=O)C(F)(F)F | -1.07 (inactive) |
| CC(=NCCCN1CCOCC1)c1c(C(F)(F)F)[nH]n(-c2nc3ccccc3s2)c1=O | inactive |
| Clc1ccc(-c2nnc(SCc3ccccc3)o2)c(Cl)c1 | 2.08 (inactive) |
| O=c1ccc(=O)n2n1Cc1ccccc1C2 | 3.52 (active) |
| OC[C@H]1O[C@@H](O[C@@H]2[C@@H](CO)O[C@](O)(CO)[C@H]2O)[C@H](O)[C@@H](O)[C@H]1O | 1.55 (inactive) |
| C(=C/c1ccccc1)/CN1CCN(Cn2nnc3ccccc32)CC1 | -1.33 (inactive) |
| C=CC[C@H]1CC=C[C@H](CC=C)N1C(C)=O | -1.11 (inactive) |
| N#C/C(=C\c1ccccc1/C=C(\C#N)c1ccc2c(c1)OCO2)c1ccc2c(c1)OCO2 | 1.78 (inactive) |
| COc1cc2c(cc1OC)C(C(=O)O)CC(=O)N2 (stereo not given) | -1.06 (inactive) |
| Oc1ccc2ccccc2c1Sc1c(O)ccc2ccccc12 | -2.97 (inactive) |
| Cc1cc(C)n(C(=O)c2nn(C)cc2[N+](=O)[O-])n1 | 1.61 (inactive) |
| Nc1cc(N2CCOCC2)ccc1[N+](=O)[O-] | 3.38 (active) |
| Cc1c(Br)c([N+](=O)[O-])nn1CC(=O)O | 1.12 (inactive) |

| SMILES | fold change |
| --- | --- |
| O=[N+]([O-])c1ccc(Cl)cc1NCc1ccco1 | -1.31 (inactive) |
| c1ccc(CCn2c(CSc3nc4ccccc4o3)nc3ccccc32)cc1 | -1.06 (inactive) |
| CCn1c(-c2ccccc2)nn(CN2CCOCC2)c1=S | 1.15 (inactive) |
| O=[N+]([O-])c1ccc2nc(CSc3nc4ccc(Br)cc4[nH]3)[nH]c2c1 | 3.33 (active) |
| CC1(C)CC(NC(=O)C(=O)NC2CC(C)(C)NC(C)(C)C2)CC(C)(C)N1 | 4.26 (active) |
| Cc1ccc(-c2c(C#N)c(N)nc3c2CCCC3)c(C)c1 | 1.09 (inactive) |
| CCCNS(=O)(=O)c1cc(Cl)ccc1Cl | -2.13 (inactive) |
| O=[N+]([O-])c1ccc(Nc2ccc(O)cc2)c([N+](=O)[O-])c1 | -1.07 (inactive) |
| O=C1NC(=S)N/C1=C\c1ccc(Cl)cc1Cl | 5.07 (active) |
| O=[N+]([O-])c1ccc(N2CCN(S(=O)(=O)c3ccc(Cl)cc3)CC2)cc1 | -1.84 (inactive) |
| O=C(O)CC1CCCCO1 (stereo not given) | -1.75 (inactive) |
| O=S(=O)(c1cc(Cl)ccc1Cl)N1CCc2ccccc2C1 | 1.42 (inactive) |
| CC(Sc1ccccn1)c1nc(N)nc(N2CCCc3ccccc32)n1 (stereo not given) | -4.94 (inactive) |
| N#CCS/C(SCC(=O)c1ccc2c(c1)OCO2)=C(/C#N)C(=O)c1ccc2c(c1)OCO2 | 2.84 (active) |
| Cc1cccc(-c2cc(=O)c3cc(Br)ccc3o2)c1 | 1.11 (inactive) |
| NS(=O)(=O)c1cc(C(=O)O)c(Cl)cc1Cl | -1.78 (inactive) |
| Fc1ccccc1CSC1=NCCN1 | 3.44 (active) |
| COc1cccc(OC)c1-c1noc(CSc2nc3ccccc3o2)n1 | -1.15 (inactive) |
| CNc1oc(/C=C/c2ccccc2)nc1S(=O)(=O)c1ccc(Cl)cc1 | -1.12 (inactive) |
| COc1ccc(-c2cc(=O)c3ccc(O)cc3o2)cc1 | -1.7 (inactive) |
| Cc1cc2c(c(=O)o1)C(c1ccncc1)C(C#N)=C(N)O2 (stereo not given) | 3.96 (active) |
| O=[N+]([O-])c1cc(Br)cc(C=Nc2cc(Cl)cc(Cl)c2)c1O | inactive |
| O=[N+]([O-])c1cccnc1NCCc1cccs1 | -2.56 (inactive) |
| Cc1cc(C)c(CSc2nc(C)cc(=O)[nH]2)c(C)c1 | inactive |
| CCOC(=O)/C(C#N)=C/Nc1ccsn1 | 2.1 (inactive) |

| SMILES | fold change |
| --- | --- |
| C=CCOC1OC(COC(C)=O)C(OC(C)=O)C(OC(C)=O)C1OC(C)=O (stereo not given) | 3.1 (active) |
| O=C(NCCN1CCOCC1)C(=O)NCCN1CCOCC1 | 1.02 (inactive) |
| O=c1/c(=C\c2ccco2)sc2nnc(-c3ccccc3)n12 | -1.37 (inactive) |
| C1=CN(c2ccccc2)C(C=NCc2ccccc2)=CS1 | 3.25 (active) |
| O=C1c2ccc([N+](=O)[O-])cc2C(=O)N1Cc1nc2ccccc2c(=O)o1 | -5.24 (inactive) |
| O=C(O)c1ccn[nH]1 | 3.42 (active) |
| C=CCn1c(-c2ccc(Cl)cc2Cl)n[nH]c1=S | 1.34 (inactive) |
| O=S(=O)(c1ccccc1)N1CCc2ccccc21 | -1.19 (inactive) |
| CCCCOc1ccc(C2C(C#N)=C(N)Nc3oc(OC)nc32)cc1CCC (stereo not given) | -1.87 (inactive) |
| Nc1nnc(SCc2ccc(Cl)cc2)s1 | 1.21 (inactive) |
| CCOC(=O)C1=C(C)NC2=C(C(=O)CCC2)C1c1ccc(CC)s1 (stereo not given) | -1.61 (inactive) |
| c1ccc(CC2=NCCN2)cc1 | -1.2 (inactive) |
| COc1ccc(C2C(C#N)=C(N)NC(C(C#N)C#N)=C2C#N)cc1OC (stereo not given) | -1.8 (inactive) |
| N[C@@H](CSCC(=O)O)C(=O)O | 2.87 (active) |
| CCOC(=O)C1CCN(C(C)=O)CC1 | 3.8 (active) |
| CC(C)(C)c1cc(C(C)(C)C)c(O)c(C(C)(C)C)c1 | -1.04 (inactive) |
| O=C1NC(=S)S/C1=C/c1ccc(-c2cccc(C(F)(F)F)c2)o1 | 1.1 (inactive) |
| O=c1c2ccc(Cl)c3c(Cl)ccc(c32)c2nc3ccccc3n12 | -2.06 (inactive) |
| O=C(O)CCSc1ncnc2ccccc12 | -3.11 (inactive) |
| CCN(CC)CCCN1c2ccccc2Sc2ccc(C(F)(F)F)cc21 | 5.26 (active) |
| COC(=O)C1=C(C(=O)OC)SC2(S1)C(C(=O)OC)=C(C(=O)OC)SC1=C2c2cc(OC)ccc2NC1(C)C | 1.52 (inactive) |
| Nc1ccc(S(=O)(=O)Nc2ccccc2)cc1 | -1.09 (inactive) |
| O=S(=O)(Nc1ccc(S(=O)(=O)Nc2ccc(F)cc2)cc1)c1ccccc1 | -1.01 (inactive) |
| CC(C)CCCC(C)C1CCC2C3CC=C4CC(O)CCC4(C)C3CCC12C (stereo not given) | 1.54 (inactive) |
| CC(=O)OC[C@H]1O[C@@H](n2cc(C)c(=O)[nH]c2=O)C[C@@H]1OC(C)=O | -1.48 (inactive) |
